Test results taken from PubChem BioAssay (NCATS).
Inconclusive results are not listed. The source made the active and inactive calls. Calls come from the whole dose curve; as a rule, active = well fitted cell-killing curve with a large enough effect; inconclusive = small, poorly fitted or top-dose-only effect; inactive = no such curve, though single readings can be large or run the other way.

Test: qHTS of pediatric cancer cell lines to identify multiple opportunities for drug repurposing: Primary screen for Rh41 cells (AID 1347108);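 note: luminescence drop marks cytotoxic hits; nearly all actives have a fitted effect of over 70% in size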
Conditions: Rh41 rhabdomyosarcoma viability, CellTiter-Glo luminescence, 48 h; series mostly up to 46 µM
How it was run: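 Plated cells (500-1,000 per well, growth media) were allowed to settle for 5 hours, treated with compound dilutions for 48 hours, then lysed with CellTiter-Glo for 15 min at room temperature before luminescence reading.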

SMILES | outcome
O=c1[nH]c2cc(C(F)(F)F)c(N3CCOCC3)cc2n(CP(=O)(O)O)c1=O | inactive
Cc1c(N(C)C)c(=O)n(-c2ccccc2)n1C | inactive
CCCOC(=O)c1ccc(N)cc1 | inactive
Cc1cc(C)c(NC(=O)CN(CC(=O)O)CC(=O)O)c(C)c1Br | inactive
COC(=O)c1ccc(O)cc1 | inactive
CCCCCCCCCCCCCCCCC(C(=O)O)C(O)(CC(=O)O)C(=O)O (stereo not drawn) | inactive
CC1(C)S[C@@H]2[C@H](N=CN3CCCCCC3)C(=O)N2[C@H]1C(=O)O | inactive
CCOC(=O)[C@H](CCc1ccccc1)N[C@@H](C)C(=O)N1CCC[C@H]1C(=O)O | inactive
O=C(O)c1cc(=O)c2ccccc2o1 | inactive
COc1ccccc1OC(=O)Oc1ccccc1OC | inactive
CCCCCCCCCCCCCCCCN | inactive
Cn1c(=O)c2c(ncn2CCO)n(C)c1=O | inactive
CC(=O)NCc1c(I)c(NC(C)=O)c(I)c(C(=O)O)c1I | inactive
CCCCCC(C)N (stereo not drawn) | inactive
CCN(CC)C(=O)c1cccc(C)c1 | inactive
CCc1cccc(CC)c1NC(=O)CN(CC(=O)O)CC(=O)O | inactive
CC(CSC(=O)c1ccccc1)C(=O)N1C[C@@H](Sc2ccccc2)C[C@H]1C(=O)O (stereo partly drawn) | inactive
Nc1ccc(S(=O)(=O)c2ccc(N)cc2)cc1 | inactive
Cc1c(I)c(=O)n(-c2ccccc2)n1C | inactive

SMILES | outcome
CCOC(=O)[C@H](CCc1ccccc1)N[C@@H](C)C(=O)N1Cc2cc(OC)c(OC)cc2C[C@H]1C(=O)O | inactive
O=C1CC[C@@H](C(=O)O)N1 | inactive
CN(C(=O)c1c(O)c2ccccc2n(C)c1=O)c1ccccc1 | inactive
C=CCOc1ccccc1OCC(O)CNC(C)C (stereo not drawn) | inactive
O=c1[nH]cnc2nc[nH]c12 | inactive
CC(=O)N[C@@H](CC(C)C)C(=O)O | inactive
CC(C)CCCC(C)CCCC(C)CCCCC(C)CCCC(C)CCCC(C)C (stereo not drawn) | inactive
Cn1cc(C(=O)[C@@H]2CCc3nc[nH]c3C2)c2ccccc21 | inactive
Cn1c([N+](=O)[O-])cnc1COC(N)=O | inactive
CC[N+](C)(CC)CCOC(=O)C1c2ccccc2Oc2ccccc21 | inactive
CC(=O)Nc1cccc(O)c1 | inactive
CC1(c2ccccc2)OC(C(=O)O)=CC1=O (stereo not drawn) | inactive
COc1nccnc1NS(=O)(=O)c1ccc(N)cc1 | inactive
O=C1c2ccccc2S(=O)(=O)N1CCCCN1CCN(c2ncccn2)CC1 | inactive
Cc1ccsc1/C=C/C1=NCCCN1C | inactive
NS(=O)(=O)c1cc(C2(O)NC(=O)c3ccccc32)ccc1Cl (stereo not drawn) | inactive
NCc1ccc(S(N)(=O)=O)cc1 | inactive
CCOC(N)=O | inactive
C/C=C/C(=O)N(CC)c1ccccc1C | inactive
